IL1B secr inh: blocks inflammasome-driven IL-1 beta release | AID 743279 | activity change, % at 57.5 µM | THP-1 LPS/ATP IL-1B secretion, AlphaLISA, 16 h; active compounds read low | 4.7% of 360,000 active; in the data active means activity change below about -50%; inconclusive means mostly about -30% to -49%
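THP-1 cells pretreated 1 hr with compounds (up to 57.5 uM final), then stimulated with LPS (250 ng/mL final) plus ATP (1.25 mM final); secreted IL-1B measured by AlphaLISA after 16 hr, decreased signal indicating inhibition.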
HT1080 IDH1KD tx: toxicity to HT-1080 IDH1 knockdown cells (counter line); HT-1080 IDH1 knockdown viability, ATP luminescence, 48 h; Potency, µM (titrated, usually from 46.1 µM), inactives show at the top dose activity, negative = toxicity, usual class: cytotoxic; 2% of 360,000 active;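 further: potency means the concentration at half of the fitted maximal effect; 0% = DMSO wells and -100% = cell-free medium wells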
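HT-1080-IDH1KD cells (IDH1 knocked down), 750/well in RPMI with 5% FBS, treated with compound 48 h at 37 degrees C. Viability by CellTiter-Glo luminescence, normalised to DMSO and no-cell wells; concentration-response curves classed.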
HT1080NT lethal: kills 2HG-producing HT-1080-NT fibrosarcoma cells | HT-1080-NT fibrosarcoma viability, CellTiter-Glo ATP luminescence, 48 h | Potency, µM (highest dose often 46.1 µM), for inactives: at the top dose activity, negative = less viability, most hits filed as cytotoxic | 1.6% of 360,000 active;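 further: NT is the 2HG producing partner of a matched IDH1 knockdown line; potency means the concentration at half of the fitted maximal effect; 0% = DMSO-treated cells and -100% = media-only wells without cells; nearly all actives have a fitted effect of over 55% in size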
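HT-1080-NT fibrosarcoma cells (2HG-overproducing), 750 cells/well in RPMI with 5% FBS, dosed after 2 h and incubated 48 h at 37C. CellTiter-Glo luminescence normalized to DMSO and no-cell wells; concentration-response curves fitted and classed.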
DT40 TDP1 no CPT: qHTS for Inhibitors of human tyrosyl-DNA phosphodiesterase 1 (TDP1): qHTS in cells in absence of CPT; DT40 Tdp1-/- hTDP1 cells, no CPT, ATP luminescence, 48 h; Potency, µM (top dose mostly 46.2 µM), inactives show at the top dose activity change, negative = growth inhibition, usual class: inhibitors; 15% of 420,000 active; further: potency means the concentration at half of the fitted maximal effect; nearly all actives have a fitted effect of over 55% in size
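Readout: luminescence from CellTiter-Glo after 30 min in the dark at RT. Cells: DT40 Tdp1-/- with stable hTDP1, 400/well. Exposure: compounds alone, ≥48 hr, 37 °C.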
DT40 TDP1 CPT: growth inhibition of DT40 Tdp1-/-;hTDP1 cells with camptothecin (screen for TDP1 inhibitors); 12% of 420,000 active; Potency, µM (top dose mostly 46.2 µM), without a hit: at the top dose activity change, negative = growth inhibition, hits mostly inhibitors; AID 686979; chicken DT40 Tdp1-/-;hTDP1 cells + 20 nM CPT, ATP luminescence, 48 h; further: potency means the concentration at half of the fitted maximal effect; nearly all actives have a fitted effect of over 55% in size
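Chicken DT40 Tdp1-/- cells stably complemented with human TDP1 were seeded at 400 cells/well in medium containing 20 nM camptothecin, exposed to pin-transferred compounds, and grown at 37 °C for at least 48 hr. Viability was read as ATP luminescence.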
Starred values were filed as active, the others as inactive. Shown are actives, neighbours in structure and some others; about 19% of the full set was active somewhere. Unless noted, the call rests on the fitted dose curve; in most records, active means well fitted curve in the direction sought with a large enough effect; inconclusive means small, poorly fitted or top-dose-only effect, or another doubt; inactive means no such curve, though single readings can be large; an effect the other way counts as inactive or inconclusive. Unless noted, on the % scale 0 is the no-effect control and ±100 the full control effect.

How did COc1cc(Cl)cc(C=O)c1OCC(=O)O do in these assays?
IL1B secr inh: 8; HT1080 IDH1KD tx: -1%; HT1080NT lethal: 16%; DT40 TDP1 no CPT: 3%; DT40 TDP1 CPT: 3%

How did COc1ccc(-n2ncc3c(SCC(=O)N4CCN(c5ccccc5OC)CC4)ncnc32)cc1 do in these assays?
IL1B secr inh: 39; HT1080 IDH1KD tx: -1%; HT1080NT lethal: -3%; DT40 TDP1 no CPT: 21µM*; DT40 TDP1 CPT: inconclusive

Results for Cc1c(N=Cc2cc(Br)cc(Br)c2O)cccc1C(=O)O ?
IL1B secr inh: 0; HT1080 IDH1KD tx: inconclusive; HT1080NT lethal: 13µM*; DT40 TDP1 no CPT: inconclusive; DT40 TDP1 CPT: inconclusive

Results for CC(=O)c1c(C)[nH]c(C(=O)Nc2ccc(C)c(C)c2)c1C ?
IL1B secr inh: -26; HT1080 IDH1KD tx: 20%; HT1080NT lethal: inconclusive; DT40 TDP1 no CPT: -2%; DT40 TDP1 CPT: -3%

What do the screens show for `CCOC(=O)c1ccc(Nc2ncnc3ccc(C)cc23)cc1`?
IL1B secr inh: 8; HT1080 IDH1KD tx: -28%; HT1080NT lethal: -26%; DT40 TDP1 no CPT: inconclusive; DT40 TDP1 CPT: -21%

How did Cc1ccc(S(=O)(=O)NC(CCc2ccccc2)CC(=O)C(C)(C)C)cc1 (stereo unspecified) do in these assays?
IL1B secr inh: 4; HT1080 IDH1KD tx: -13%; HT1080NT lethal: -16%; DT40 TDP1 no CPT: 16µM*; DT40 TDP1 CPT: 23µM*

How did COc1ccc(-c2cc(=Nc3ccc(C(=O)O)cc3)c3cc(C)ccc3o2)cc1 do in these assays?
IL1B secr inh: -22; HT1080 IDH1KD tx: -29%; HT1080NT lethal: -5%; DT40 TDP1 no CPT: -26%; DT40 TDP1 CPT: -18%

Results for CC(=O)NC(NC(=S)Nc1cccc(Br)c1)C(Cl)(Cl)Cl (stereo unspecified) ?
IL1B secr inh: -60*; HT1080 IDH1KD tx: inconclusive; HT1080NT lethal: -24%; DT40 TDP1 no CPT: inconclusive; DT40 TDP1 CPT: inconclusive

Results for O=C(COC(=O)C1CCCCC1)NCCc1ccccc1 ?
IL1B secr inh: 10; HT1080 IDH1KD tx: 8%; HT1080NT lethal: 2%; DT40 TDP1 no CPT: 0%; DT40 TDP1 CPT: -15%

Results for CCc1ccc(NC(=O)CC2C(=O)N(c3ccc(F)cc3)C(=O)N2Cc2ccc(F)cc2)cc1 (stereo unspecified) ?
DT40 TDP1 no CPT: inconclusive; DT40 TDP1 CPT: 13µM*

How did CCn1c(=O)c2cc(C(=O)N(CCCOC(C)C)Cc3ccco3)sc2c2ccccc21 do in these assays?
DT40 TDP1 no CPT: 21µM*; DT40 TDP1 CPT: inconclusive

How did S=C(NCCc1ccc(Cl)cc1)NC1CCCCC1 do in these assays?
IL1B secr inh: -94*; HT1080 IDH1KD tx: inconclusive; HT1080NT lethal: -24%; DT40 TDP1 no CPT: inconclusive; DT40 TDP1 CPT: inconclusive

How did O=S(=O)(c1ccccc1)c1nc(-c2ccco2)oc1NCc1ccccc1 do in these assays?
IL1B secr inh: 2; HT1080 IDH1KD tx: inconclusive; HT1080NT lethal: -23%; DT40 TDP1 no CPT: -16%; DT40 TDP1 CPT: -10%

What do the screens show for `CC(C)(C)NCc1ccc(OCc2cccs2)cc1`?
IL1B secr inh: -4; HT1080 IDH1KD tx: 1%; HT1080NT lethal: -12%; DT40 TDP1 no CPT: -14%; DT40 TDP1 CPT: -19%

What do the screens show for `CCOC(=O)C1=CCN(S(=O)(=O)c2ccc(C)cc2)C1c1ccc(Cl)cc1` (stereo unspecified)?
IL1B secr inh: 4; HT1080 IDH1KD tx: inconclusive; HT1080NT lethal: inconclusive; DT40 TDP1 no CPT: inconclusive; DT40 TDP1 CPT: inconclusive

How did CCOc1cc(C(=S)N2CCOCC2)cc(Br)c1OS(=O)(=O)c1ccccc1 do in these assays?
IL1B secr inh: -18; HT1080 IDH1KD tx: -13%; HT1080NT lethal: 2%; DT40 TDP1 no CPT: 23µM*; DT40 TDP1 CPT: inconclusive

What do the screens show for `C/C(=N\NC(=O)c1c(Br)c(C)nn1C)c1cccc(NC(=O)C2CCC2)c1`?
IL1B secr inh: -25; HT1080 IDH1KD tx: 9%; HT1080NT lethal: 15%; DT40 TDP1 no CPT: inconclusive; DT40 TDP1 CPT: -30%

Results for CCN(CC)C(=O)CSc1nc2c(sc(=S)n2-c2ccccc2)c(=O)n1-c1ccccc1OC ?
IL1B secr inh: -6; HT1080 IDH1KD tx: -21%; HT1080NT lethal: -14%; DT40 TDP1 no CPT: inconclusive; DT40 TDP1 CPT: 9.2µM*

How did Fc1ccccc1Cn1c(-c2ccccc2)nc2ccccc21 do in these assays?
DT40 TDP1 no CPT: 7.3µM*; DT40 TDP1 CPT: inconclusive

What do the screens show for `COc1ccc(-n2ncc(C(=O)Nc3ccc4c(c3)OCCO4)c2C2CCN(C(=O)OC(C)(C)C)CC2)cc1`?
DT40 TDP1 no CPT: 16µM*; DT40 TDP1 CPT: 21µM*

Results for CSc1nsc(SCC(=O)Nc2ccccc2F)n1 ?
IL1B secr inh: 13; HT1080 IDH1KD tx: 9%; HT1080NT lethal: 1%; DT40 TDP1 no CPT: -17%; DT40 TDP1 CPT: 11%

Results for CCC(C)(c1nnnn1-c1c(C)cccc1C)N(N=O)c1cccc(C(F)(F)F)c1 (stereo unspecified) ?
IL1B secr inh: 14; HT1080 IDH1KD tx: -23%; HT1080NT lethal: 0%; DT40 TDP1 no CPT: 21µM*; DT40 TDP1 CPT: 26µM*

What do the screens show for `Cc1cc(C)cc(C(O)c2ncc(-c3cccc(F)c3)[nH]2)c1` (stereo unspecified)?
IL1B secr inh: -16; HT1080 IDH1KD tx: -27%; HT1080NT lethal: -3%; DT40 TDP1 no CPT: inconclusive; DT40 TDP1 CPT: inconclusive

What do the screens show for `CCc1nc(N)nc(N)c1-c1ccc(Cl)c(N=[N+]=[N-])c1`?
IL1B secr inh: -3; HT1080 IDH1KD tx: 2.9µM*; HT1080NT lethal: inconclusive; DT40 TDP1 no CPT: 1.8µM*; DT40 TDP1 CPT: 5.2µM*

What do the screens show for `Cc1cc(Nc2ccc(Cl)cc2)n2cnnc2n1`?
DT40 TDP1 no CPT: -21%; DT40 TDP1 CPT: 2%

What do the screens show for `COc1ccc(Cl)cc1N(C)c1nc(N2CCN(S(=O)(=O)c3ccc(C)cc3)CC2)c2ccccc2n1`?
HT1080 IDH1KD tx: 19%; HT1080NT lethal: -15%; DT40 TDP1 no CPT: 6.3µM*; DT40 TDP1 CPT: 8.9µM*

Results for CC(C)Nc1nc2c(S(=O)(=O)c3cccc(Cl)c3)nnn2c2ccsc12 ?
DT40 TDP1 no CPT: -29%; DT40 TDP1 CPT: -29%

How did CN(C)Cc1nc2c(c(=O)[nH]1)C1(CCCCC1)Cc1ccccc1-2 do in these assays?
IL1B secr inh: -8; HT1080 IDH1KD tx: 0%; HT1080NT lethal: -14%; DT40 TDP1 no CPT: 23µM*; DT40 TDP1 CPT: 18µM*

What do the screens show for `CC(NC(=O)CN(C)CC(=O)Nc1ccc(F)c(F)c1F)c1ccccc1` (stereo unspecified)?
IL1B secr inh: 21; HT1080 IDH1KD tx: -1%; HT1080NT lethal: 6%; DT40 TDP1 no CPT: 20%; DT40 TDP1 CPT: inconclusive

Results for S=C1NCCN1CC1CCN(CCCC2CCCC2)CC1 ?
IL1B secr inh: -5; HT1080 IDH1KD tx: 1%; HT1080NT lethal: 4%; DT40 TDP1 no CPT: -16%; DT40 TDP1 CPT: -20%

How did CCOC(=O)c1[nH]c(CN2CCN(c3ccc(OC)cc3)CC2)c(C(=O)OCC)c1C do in these assays?
IL1B secr inh: 20; HT1080 IDH1KD tx: inconclusive; HT1080NT lethal: -22%; DT40 TDP1 no CPT: 13µM*; DT40 TDP1 CPT: -23%

Screening data (PubChem)
